According to PubChem BioAssay (Tox21):
Where “and” joins values, the source holds several entries; their conditions need not be identical. Equal entries are not always repeated. Records with an inconclusive call do not appear. Some structures have more than one record in an assay (separate samples or runs), and their calls can disagree. Calls of active or inactive are those of the source. Unless noted, calls come from the whole dose curve; as a rule, active = well fitted curve in the direction sought with a large enough effect in the repeat runs; inconclusive = weak or mixed curves; inactive = no such curve, though single readings can be large; an effect the other way counts as inactive or inconclusive.

Columns and labels:
[1] = qHTS assay to identify small molecule agonists of the androgen receptor (AR) signaling pathway in the presence of an antagonist - cell viability counter screen (AID 1259379); note: nearly all actives have a fitted effect of over 25% in size; note: potency is the fitted concentration of half-maximal effect
Outline: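 Each compound was tested at 15 concentrations on MDA-kb2 cells in the presence of 3.0uM nilutamide. Viability was measured by CellTiter-Fluor fluorescence after a 16 hr incubation at 37C in a CO2-free atmosphere.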

[2] = qHTS assay to identify small molecule agonists of the estrogen receptor beta (ER-beta) signaling pathway - cell viability counter screen (AID 1259380); note: nearly all actives have a fitted effect of over 30% in size; note: potency is the fitted concentration of half-maximal effect
Outline: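 Compounds dissolved in DMSO were pin-transferred onto ER-beta-UAS-bla HEK293T cells that had settled 6 hr, and exposure ran 16 hr at 37C. Following the reporter read, CellTiter-Glo luminescence after 30 min at room temperature indicated cytotoxicity.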

[3] = qHTS assay to identify small molecule antagonists of the estrogen receptor beta (ER-beta) signaling pathway - cell viability counter screen (AID 1259382); note: nearly all actives have a fitted effect of over 55% in size; note: potency is the fitted concentration of half-maximal effect
Outline: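 CellTiter-Glo ATP luminescence measured after the LiveBLAzer read in the same wells; ER-beta-UAS-bla HEK293T cells, 16 hr compound treatment with 1nM 17-beta-estradiol agonist at 37C, 5% CO2.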

[4] = qHTS assay to identify small molecule agonists of the estrogen receptor alpha (ER-alpha) signaling pathway in the presence of an antagonist - cell viability counter screen (AID 1259386);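 note: cells exposed to compounds for 22 h at 37 °C before the viability read; nearly all actives have a fitted effect of over 30% in size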; note: potency is the fitted concentration of half-maximal effect
Outline: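 Using estrogen-depleted VM7Luc4E2 cells, the 15-concentration compound series was applied together with 10.0nM ICI-182,780 and incubated 22hr at 37C/5% CO2. Cell viability was then scored by CellTiter-Fluor.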

[5] = target: Progesterone receptor (Homo sapiens) (UniProt P06401); experiment: qHTS assay to identify small molecule agonists of the progesterone receptor (PR) signaling pathway (AID 1346784; calls by dose curve; note: nearly all actives have a fitted effect of over 30% in size; note: potency is the fitted concentration of half-maximal effect)
Outline: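 PR-UAS-bla HEK 293T cells (beta-lactamase reporter under UAS) in 2% charcoal-stripped FBS, dosed with 23 nL compound after 6 hr, incubated 16hr at 37C. LiveBLAzer B/G FRET substrate added, fluorescence read after 2 hours.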

[6] = target: Progesterone receptor (Homo sapiens) (UniProt P06401); experiment: qHTS assay to identify small molecule antagonists of the progesterone receptor (PR) signaling pathway (AID 1346795; active = well fitted inhibition curve with a large enough effect in the signal ratio in the repeat runs, not every such curve was filed as active; the % refers to the signal ratio; note: potency is the fitted concentration of half-maximal effect)
Outline: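 PR-UAS-bla HEK293T cells with beta-lactamase reporter under UAS control, in 2% charcoal-stripped FBS, treated with compounds plus 1 nM promegestone (R5020, final) for 16 hr at 37C. Read-out: FRET beta-lactamase substrate fluorescence after 2 hr at room temperature.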

[7] = qHTS assay to identify small molecule antagonists of the progesterone receptor (PR) signaling pathway - cell viability counter screen (AID 1346798); note: nearly all actives have a fitted effect of over 50% in size; note: potency is the fitted concentration of half-maximal effect
Outline: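 PR-UAS-bla HEK293T cells, 3,000/well in 2% charcoal-stripped FBS medium, dosed with compounds plus R5020 agonist and incubated 16 h at 37C. Viability then measured in the same wells by CellTiter-Glo luminescence after 30 min at RT.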

[8] = qHTS assay to identify small molecule agonists of the progesterone receptor (PR) signaling pathway - cell viability counter screen (AID 1346799; calls by dose curve; note: nearly all actives have a fitted effect of over 45% in size; note: potency is the fitted concentration of half-maximal effect)
Outline: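 Counter screen in the PR-UAS-bla HEK293T wells (2% charcoal-stripped FBS, 16 h compound exposure at 37 C) after the bla read. CellTiter-Glo added, 30 min at room temperature, luminescence read as cell viability.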

[9] = qHTS assay to identify small molecule antagonists of the TGF-beta/Smad signaling pathway - cell viability counter screen (AID 1346824); note: nearly all actives have a fitted effect of over 50% in size; note: potency is the fitted concentration of half-maximal effect
Outline: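 SBE-bla HEK 293T cells were plated overnight at 37 C, then given compounds in DMSO plus TGF-beta1 (added as 0.25 ng/mL solution) for 5 hr. After the bla read, CellTiter-Glo was added to the same wells and luminescence read after 30 min at room temperature.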

[10] = qHTS assay to identify small molecule agonists of the TGF-beta/Smad signaling pathway - cell viability counter screen (AID 1346829); note: nearly all actives have a fitted effect of over 45% in size; note: potency is the fitted concentration of half-maximal effect
Outline: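 CellTiter-Glo luminescence readout; SBE-bla HEK 293T cells, overnight plating, compound 5 hr at 37 C/5% CO2, then bla substrate 2 hr RT, then CellTiter-Glo 30 min RT.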

[11] = target: Thyrotropin-releasing hormone receptor (Homo sapiens) (UniProt P34981); experiment: qHTS assay to identify small molecule antagonists of the thyrotropin-releasing hormone receptor (TRHR) signaling pathway (AID 1346877; active = well fitted inhibition curve with a large enough effect in the repeat runs, not every such curve was filed as active; note: potency is the fitted concentration of half-maximal effect)
Outline: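 Calcium signal in dye-loaded TRHR/HEK293 cells; compounds added 5 min before TRH (1 nM final); fluorescence monitored 3 min at 1 s steps.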

[12] = target: Thyrotropin-releasing hormone receptor (Homo sapiens) (UniProt P34981); experiment: qHTS assay to identify small molecule agonists of the thyrotropin-releasing hormone receptor (TRHR) signaling pathway (AID 1346891; calls by dose curve; note: series mostly up to about 58 µM)
Outline: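 HEK293 cells expressing TRHR plated 18 h at 37 C/5% CO2, calcium dye-loaded 2 h at 37 C, then compound added (agonist mode); kinetic calcium fluorescence read 3 min at 1 s intervals; 15 concentrations in triplicate.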

[13] = Human pregnane X receptor (PXR) small molecule agonists, qHTS cell viability counter screen (AID 1346977); note: nearly all actives have a fitted effect of over 50% in size; note: potency is the fitted concentration of half-maximal effect
Outline: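 PXR-Luc HepG2 cells (2,000/well, 5% charcoal-stripped FBS) preincubated 5 hr, then exposed to compounds 24 hr at 37 C. Viability read in the same wells by CellTiter-Fluor fluorescence, reagent added at 23 hr, 1 hr incubation.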

[14] = qHTS assay to identify small molecule agonists or antagonists of the thyroid stimulating hormone receptor (TSHR) signaling pathway - wild type cell line counter screen (AID 1259384; calls by dose curve)
Outline: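 Wild-type HEK293 cells were plated 18 h at 37 C/5% CO2, pin-dosed with compound plus Ro20-1724 medium, held 30 min at room temperature, then given cAMP-d2 and anti-cAMP-cryptate; fluorescence was read after 1 h. Fifteen concentrations, triplicate.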

[15] = target: Thyrotropin receptor (Homo sapiens) (UniProt P16473); experiment: qHTS assay to identify small molecule antagonists of the thyroid stimulating hormone receptor (TSHR) signaling pathway (AID 1259385; calls by dose curve; note: nearly all actives have a fitted effect of over 20% in size; note: potency is the fitted concentration of half-maximal effect)
Outline: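 TSHR-HEK293 cells were plated and held 18 h at 37C/5% CO2, then given compound plus Ro20-1724 and stimulated with TSH at 1.5 ng/mL final. After 30 min at room temperature, cAMP was detected with cAMP-d2/anti-cAMP-cryptate (1 h) by fluorescence.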

[16] = qHTS assay to identify small molecule agonists of the TGF-beta/Smad signaling pathway (AID 1346859; active = well fitted activation curve with a large enough effect in the signal ratio in the repeat runs, not every such curve was filed as active; the % refers to the signal ratio; note: series mostly up to about 77 µM)
Outline: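 SBE-bla HEK293T cells plated overnight, then compound exposure for 5 h at 37 C. Beta-lactamase reporter read with LiveBLAzer B/G FRET substrate after 2 h at room temperature, fluorescence at 405 nm excitation, 460/530 nm emission.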

[17] = target: Estrogen receptor (Homo sapiens) (UniProt P03372); experiment: qHTS assay to identify small molecule agonists of the estrogen receptor alpha (ER-alpha) signaling pathway in the presence of an antagonist (AID 1259383; calls by dose curve; note: nearly all actives have a fitted effect of over 15% in size; note: potency is the fitted concentration of half-maximal effect; for activation: top concentration of the series differs between compounds)
Outline: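 Luminescent ERE-luciferase reporter, VM7Luc4E2 cells (endogenous ER-alpha); 10.0nM ICI-182,780 final; 15-point compound titration; 22hr at 37C; ONE-Glo, 30min RT.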

[18] = target: Androgen receptor (Homo sapiens) (UniProt P10275); experiment: qHTS assay to identify small molecule agonists of the androgen receptor (AR) signaling pathway in the presence of an antagonist (AID 1259381; calls by dose curve; note: nearly all actives have a fitted effect of over 15% in size)
Outline: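 Plated MDA-kb2 cells (3,000/well) were pre-incubated 5hr, given nilutamide (3.0uM final) or buffer, then dosed with compounds in DMSO at 15 concentrations. Luciferase activity was quantified by luminescence after 16hr at 37C.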

Measured: Potency

Sequence of Androgen receptor (Homo sapiens) (P10275 whole entry, looked up): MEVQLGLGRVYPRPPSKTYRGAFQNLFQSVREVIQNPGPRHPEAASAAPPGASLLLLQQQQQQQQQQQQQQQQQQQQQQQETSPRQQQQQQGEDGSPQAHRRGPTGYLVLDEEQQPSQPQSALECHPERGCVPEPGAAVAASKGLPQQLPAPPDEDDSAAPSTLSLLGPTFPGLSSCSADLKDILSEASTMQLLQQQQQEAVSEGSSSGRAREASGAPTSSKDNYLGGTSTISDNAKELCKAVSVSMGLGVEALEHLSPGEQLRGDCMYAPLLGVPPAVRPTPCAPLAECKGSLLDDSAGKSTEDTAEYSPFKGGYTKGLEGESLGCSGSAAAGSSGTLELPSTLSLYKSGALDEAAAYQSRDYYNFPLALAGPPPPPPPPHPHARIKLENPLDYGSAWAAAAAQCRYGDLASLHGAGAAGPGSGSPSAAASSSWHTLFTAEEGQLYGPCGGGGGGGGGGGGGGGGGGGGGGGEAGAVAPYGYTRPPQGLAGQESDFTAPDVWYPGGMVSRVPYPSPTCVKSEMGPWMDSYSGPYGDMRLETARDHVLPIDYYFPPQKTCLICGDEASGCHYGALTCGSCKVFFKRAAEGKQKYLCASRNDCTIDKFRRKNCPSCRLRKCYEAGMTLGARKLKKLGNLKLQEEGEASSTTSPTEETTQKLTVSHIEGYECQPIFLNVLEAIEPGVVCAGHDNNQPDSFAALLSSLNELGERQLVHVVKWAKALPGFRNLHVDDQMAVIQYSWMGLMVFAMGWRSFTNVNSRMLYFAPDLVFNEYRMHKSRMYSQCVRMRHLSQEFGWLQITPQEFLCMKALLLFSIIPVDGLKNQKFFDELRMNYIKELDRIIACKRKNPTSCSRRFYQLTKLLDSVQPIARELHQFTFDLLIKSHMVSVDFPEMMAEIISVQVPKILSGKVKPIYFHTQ
Sequence of Estrogen receptor (Homo sapiens) (P03372 whole entry, looked up): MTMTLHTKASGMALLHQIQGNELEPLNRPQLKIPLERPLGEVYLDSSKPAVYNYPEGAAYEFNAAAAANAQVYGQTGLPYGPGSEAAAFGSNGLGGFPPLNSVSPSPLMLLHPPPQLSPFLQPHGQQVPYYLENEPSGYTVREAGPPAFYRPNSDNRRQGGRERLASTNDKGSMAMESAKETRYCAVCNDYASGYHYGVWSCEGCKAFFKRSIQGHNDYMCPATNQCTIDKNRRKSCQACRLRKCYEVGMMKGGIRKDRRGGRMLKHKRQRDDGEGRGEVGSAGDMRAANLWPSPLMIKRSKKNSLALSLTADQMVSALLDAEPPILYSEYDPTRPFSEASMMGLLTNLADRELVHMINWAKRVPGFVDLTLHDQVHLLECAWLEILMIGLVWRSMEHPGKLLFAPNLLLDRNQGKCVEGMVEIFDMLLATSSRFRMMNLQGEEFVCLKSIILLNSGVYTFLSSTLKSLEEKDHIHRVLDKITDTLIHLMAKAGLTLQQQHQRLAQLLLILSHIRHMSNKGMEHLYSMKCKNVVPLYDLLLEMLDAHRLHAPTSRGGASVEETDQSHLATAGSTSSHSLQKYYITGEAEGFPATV
Sequence of Thyrotropin receptor (Homo sapiens) (P16473 whole entry, looked up): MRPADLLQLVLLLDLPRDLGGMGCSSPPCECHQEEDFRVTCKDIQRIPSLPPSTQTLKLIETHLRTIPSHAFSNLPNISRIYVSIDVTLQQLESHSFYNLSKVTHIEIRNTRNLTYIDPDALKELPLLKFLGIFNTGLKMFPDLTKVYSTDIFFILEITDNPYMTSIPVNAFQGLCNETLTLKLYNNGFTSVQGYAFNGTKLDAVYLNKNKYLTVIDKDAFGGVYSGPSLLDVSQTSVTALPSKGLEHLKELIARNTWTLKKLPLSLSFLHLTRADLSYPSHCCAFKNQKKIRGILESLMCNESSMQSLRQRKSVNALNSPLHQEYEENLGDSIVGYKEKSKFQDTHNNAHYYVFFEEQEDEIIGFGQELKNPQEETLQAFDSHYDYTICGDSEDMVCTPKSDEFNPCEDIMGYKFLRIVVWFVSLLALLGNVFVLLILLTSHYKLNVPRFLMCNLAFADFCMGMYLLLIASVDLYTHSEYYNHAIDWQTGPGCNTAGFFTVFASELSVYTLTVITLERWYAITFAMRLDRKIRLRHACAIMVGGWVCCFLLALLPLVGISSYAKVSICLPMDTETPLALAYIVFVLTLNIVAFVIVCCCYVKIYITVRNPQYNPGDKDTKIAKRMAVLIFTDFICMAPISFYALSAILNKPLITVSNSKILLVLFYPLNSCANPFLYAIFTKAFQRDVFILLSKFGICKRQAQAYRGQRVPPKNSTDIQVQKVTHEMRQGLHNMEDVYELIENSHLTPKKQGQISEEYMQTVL
Sequence of Progesterone receptor (Homo sapiens) (P06401 whole entry, looked up): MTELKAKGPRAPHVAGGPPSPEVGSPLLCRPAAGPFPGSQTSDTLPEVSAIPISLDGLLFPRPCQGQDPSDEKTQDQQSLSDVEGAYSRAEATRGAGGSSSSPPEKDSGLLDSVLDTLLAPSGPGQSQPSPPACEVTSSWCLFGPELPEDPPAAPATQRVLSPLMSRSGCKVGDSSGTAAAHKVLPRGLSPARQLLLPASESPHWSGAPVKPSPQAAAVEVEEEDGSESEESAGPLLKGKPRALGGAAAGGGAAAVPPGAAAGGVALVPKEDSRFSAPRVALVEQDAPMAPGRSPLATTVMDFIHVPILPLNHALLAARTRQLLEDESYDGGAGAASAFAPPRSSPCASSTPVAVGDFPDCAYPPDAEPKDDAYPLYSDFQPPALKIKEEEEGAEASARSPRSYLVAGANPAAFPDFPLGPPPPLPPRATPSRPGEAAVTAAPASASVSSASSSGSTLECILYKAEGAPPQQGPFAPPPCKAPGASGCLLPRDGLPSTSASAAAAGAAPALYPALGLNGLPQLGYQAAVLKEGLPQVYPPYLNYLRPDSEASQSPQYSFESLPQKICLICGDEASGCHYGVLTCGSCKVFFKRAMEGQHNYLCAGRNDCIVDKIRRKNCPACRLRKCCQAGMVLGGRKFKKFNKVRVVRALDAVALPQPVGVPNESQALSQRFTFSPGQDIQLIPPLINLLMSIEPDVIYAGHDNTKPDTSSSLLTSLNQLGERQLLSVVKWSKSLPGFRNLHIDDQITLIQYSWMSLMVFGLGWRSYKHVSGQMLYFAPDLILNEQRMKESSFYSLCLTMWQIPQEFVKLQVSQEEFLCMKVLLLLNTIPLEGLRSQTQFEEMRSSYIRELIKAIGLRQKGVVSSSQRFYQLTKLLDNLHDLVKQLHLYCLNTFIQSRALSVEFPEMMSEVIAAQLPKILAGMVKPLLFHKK
Sequence of Thyrotropin-releasing hormone receptor (Homo sapiens) (P34981 whole entry, looked up): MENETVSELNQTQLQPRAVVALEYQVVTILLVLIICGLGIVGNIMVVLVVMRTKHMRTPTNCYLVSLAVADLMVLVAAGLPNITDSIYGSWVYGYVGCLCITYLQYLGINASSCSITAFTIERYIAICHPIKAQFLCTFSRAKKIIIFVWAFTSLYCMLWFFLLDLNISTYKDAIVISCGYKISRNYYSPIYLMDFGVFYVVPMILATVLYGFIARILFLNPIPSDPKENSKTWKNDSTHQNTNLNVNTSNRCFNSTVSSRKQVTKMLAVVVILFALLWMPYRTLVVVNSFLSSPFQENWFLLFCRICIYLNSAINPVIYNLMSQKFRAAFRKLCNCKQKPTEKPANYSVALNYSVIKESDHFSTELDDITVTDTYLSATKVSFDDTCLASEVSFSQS

COc1ccc(N)cc1N
active: [2] 7.08 µM and 13.1 µM | [3] 22.4 µM | [4] 63.1 µM | [9] 7.14 µM and 21 µM | [10] 7.14 µM and 11.8 µM | [13] 50.1 µM
inactive: [1] | [5] | [6] | [7] | [8] | [11] | [12]

BrC(Br)Br
active: [5] 7.7 µM
not listed: [8] | [11] | [12] | [17] | [18]
inactive: all other assays above

CC(=[OH+])/C=C(/C)[O-].CC(=[OH+])/C=C(\C)[O-].CC(=[OH+])/C=C(\C)[O-].[Fe]
not listed: [6] | [11] | [12] | [14] | [15] | [18]
inactive: all other assays above

O=C(CCl)C(Cl)Cl
inactive: [17] | [14] | [15] | [9] | [10] | [16] | [11] | [12]
active: [1] 27.6 µM | [7] 43.7 µM | [8] 27.6 µM | [13] 15.5 µM

CC(=O)[O-].[Tl+]
active: [3] 38.8 µM | [13] 27.5 µM
inactive: [1] | [4] | [7] | [8] | [9] | [10] | [16]

Oc1c(Cl)c(Cl)cc(Cl)c1Cl
not listed: [1] | [2] | [5] | [6] | [8] | [13]
inactive: all other assays above

CC[C@H]1C[C@@H]2C[C@H]3c4[nH]c5ccc(OC)cc5c4CCN(C2)[C@@H]13
inactive: [2] | [3] | [17] | [5] | [9] | [10] | [16] | [11] | [12]
active: [13] 47.7 µM

Clc1ccc(CCC(Cn2ccnc2)Sc2c(Cl)cccc2Cl)cc1 (centres undefined)
inactive: [14] | [15] | [4] | [9] | [10]
active: [2] 29.8 µM | [3] 33.5 µM | [7] 11.9 µM | [8] 21.1 µM

CN(C)C(=S)S
active: [3] 12.4 µM | [7] 15.7 µM and 17.2 µM | [13] 15.8 µM and 12.1 µM and 15.4 µM
inactive: [1] | [4] | [9] | [10] | [16]
inactive and 13.7 µM (active): [8]

CC(C)N1C(=O)N(c2ccccc2)CSC1=NC(C)(C)C
active: [6] 17.2 µM
not listed: [2] | [3] | [7] | [8] | [13] | [15] | [18]
inactive: all other assays above

Clc1ccc(CSC(Cn2ccnc2)c2ccc(Cl)cc2Cl)cc1 (centres undefined)
active: [2] 13.3 µM | [3] 13.3 µM
inactive: [14] | [9] | [10] | [16] | [11] | [12]

Nc1c(Oc2ccccc2)cc(O)c2c1C(=O)c1ccccc1C2=O
active: [17] 1.88 µM | [4] 26.6 µM
not listed: [1] | [13] | [14] | [15] | [18]
inactive: all other assays above

CC(C)(C)C(O)C(Oc1ccc(-c2ccccc2)cc1)n1cncn1 (centres undefined)
active: [6] 61.1 µM | [13] 61.1 µM
not listed: [1] | [2] | [3] | [5] | [7] | [8]
inactive: all other assays above

Clc1ccc(CO/N=C(\Cn2ccnc2)c2ccc(Cl)cc2Cl)c(Cl)c1
inactive: [14] | [9] | [10] | [16] | [11] | [12]
active: [3] 29.8 µM | [15] 26.6 µM | [7] 21.1 µM | [8] 15 µM

CC(C)(O)c1cnn2c(-c3ccc(F)c(-c4c(F)cccc4C#N)c3)cnc2n1
active: [2] 27.3 µM
inactive: [18] | [3] | [14] | [15] | [4] | [9] | [10] | [11]

BrC(Br)C(Br)(Br)Br
active: [11] 34 µM
not listed: [1] | [2] | [18]
inactive: all other assays above

CC(=O)/C=C/c1ccc2c(c1)OCO2
inactive: [2] | [3] | [4] | [5] | [9] | [10] | [16]
